Assay outcomes as filed in PubChem.
Hits are enriched below; roughly 27% of the tested compounds scored in any of these assays.
sEH act: activators of human soluble epoxide hydrolase; P34913; purified human sEH enzymatic activity, activator screen; activation, % at 2 µM; hit rate 0.04% among 91,000; AID 717; in the data active means activation above about 37%
Target sequence (P34913 whole entry, looked up): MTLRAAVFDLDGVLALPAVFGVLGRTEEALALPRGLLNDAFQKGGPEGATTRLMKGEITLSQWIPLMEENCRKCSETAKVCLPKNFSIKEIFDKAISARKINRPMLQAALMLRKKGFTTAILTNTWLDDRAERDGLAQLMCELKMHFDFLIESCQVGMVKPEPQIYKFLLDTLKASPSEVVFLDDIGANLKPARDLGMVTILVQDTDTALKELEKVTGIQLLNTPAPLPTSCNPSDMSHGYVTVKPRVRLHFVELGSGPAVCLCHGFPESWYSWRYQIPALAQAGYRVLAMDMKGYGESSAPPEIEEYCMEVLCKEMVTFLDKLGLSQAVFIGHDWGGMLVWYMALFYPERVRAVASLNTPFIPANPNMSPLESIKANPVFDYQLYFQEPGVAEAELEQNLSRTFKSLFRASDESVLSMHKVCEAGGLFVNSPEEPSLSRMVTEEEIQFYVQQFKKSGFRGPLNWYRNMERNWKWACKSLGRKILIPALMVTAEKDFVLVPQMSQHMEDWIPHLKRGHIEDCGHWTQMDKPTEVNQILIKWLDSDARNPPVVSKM
CYP2C19 inhib: human CYP2C19 inhibition; P33261; CYP2C19 Supersomes, luciferin-H EGE luminescence, 30 min; inhibition, % at 5 µM; hit rate 21% among 96,000; AID 778;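 active means CYP2C19 inhibition above a set limit at 5 µM in the primary screen, cut at about 50% in these data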;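 further: plate controls were negative control wells for no effect and 2.5 mM tranylcypromine positive control for full effect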
CYP2C19 activ: cytochrome P450 2C19 (human) activation. 96,000 tested, under 10 active. P33261. AID 1025. recombinant CYP2C19, luciferin-H EGE luminescence; hits give high values; 0 = fully inhibited enzyme, 1 = untreated enzyme. activation factor at 5 µM;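 active means activation factor of at least 2 at 5 µM in the primary screen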;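 further: 0 = wells with 2.5 mM tranylcypromine and 1 = vehicle-only wells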
CYP2C9 act: activators of human CYP2C9; P11712; recombinant CYP2C9, luciferin-H conversion, luminescence; hits give high values; factor 1 = untreated enzyme, 0 = blocked; activation factor at 5 µM; hit rate 1.4% among 96,000;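 active means activation factor of 2 or more for CYP2C9 at a 5 µM dose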;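 further: 0 = sulfaphenazole-blocked wells and 1 = vehicle-only wells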
sEH inhibitor: soluble epoxide hydrolase (human) inhibition; P34913; recombinant human sEH enzymatic activity assay; inhibition, % at 2 µM; hit rate 0.34% among 91,000; in the data active means inhibition above about 80%
CYP2C9 inhib: human CYP2C9 inhibition. CYP2C9 Supersomes, luciferin-H conversion, luminescence. AID 777. inhibition, % at 5 µM. hit rate 20% among 96,000;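 active means blocking of liver enzyme CYP2C9 beyond about 50% at 5 µM, limit read from the data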
An asterisk follows results filed as active.

For Cc1cccc(-c2nnc3n2N=C(c2ccccc2)CS3)c1 the results were sEH act 0, CYP2C19 inhib 29, CYP2C19 activ 0.7, CYP2C9 act 0.5, sEH inhibitor 0 and CYP2C9 inhib 50.
Screening CCN1C(=O)c2cccc3c(NC(=O)C(C)(C)C)ccc1c23 returned sEH act -10, CYP2C19 inhib 6, CYP2C19 activ 0.9, CYP2C9 act 0.8, sEH inhibitor 10 and CYP2C9 inhib 22.
`Cn1c(SCC(N)=O)nnc1C1CCN(C(=O)NCc2ccccc2)CC1` gave sEH act 23, CYP2C19 inhib -15, CYP2C19 activ 1.1, CYP2C9 act 1.2, sEH inhibitor -24 and CYP2C9 inhib -17.
CC1CCN(S(=O)(=O)c2ccc(NC(=O)CN3CCCC(C)C3)cc2)CC1 (configuration not stated) was read as sEH act -23, CYP2C19 inhib 14, CYP2C19 activ 0.9, CYP2C9 act 0.7, sEH inhibitor 24 and CYP2C9 inhib 27.
Screening CCCc1ccc(OC(=O)c2cccs2)cc1 returned sEH act 4, CYP2C19 inhib -14, CYP2C19 activ 1.1, CYP2C9 act 1, sEH inhibitor -5 and CYP2C9 inhib -1.
Cc1sc2ncnc(SCC(=O)c3cccs3)c2c1C was read as sEH act -14, CYP2C19 inhib 23, CYP2C19 activ 0.8, CYP2C9 act 0.4, sEH inhibitor 12 and CYP2C9 inhib 60*.
O=c1cc(NCc2ccccc2)c2ccccc2o1 was read as sEH act -5, CYP2C19 inhib 66*, CYP2C19 activ 0.3, CYP2C9 act 1, sEH inhibitor 8 and CYP2C9 inhib -1.
`O=C(Nc1cccc(NS(=O)(=O)c2ccc(S(=O)(=O)NC3CC3)cc2)c1)c1ccccn1` gave sEH act -13, CYP2C19 inhib 99*, CYP2C19 activ 0, CYP2C9 act 0, sEH inhibitor 10 and CYP2C9 inhib 97*.
`COc1cccc(NC(=O)c2ccccc2-c2nc(-c3ccc(Cl)cc3)no2)c1` gave sEH act -8, CYP2C19 inhib 69*, CYP2C19 activ 0.3, CYP2C9 act 0.2, sEH inhibitor 5 and CYP2C9 inhib 83*.
`COc1ccc(OC)c(CCNC(=O)CS(=O)(=O)Cc2nc(-c3ccc(C)cc3)oc2C)c1` gave sEH act -20, CYP2C19 inhib 54*, CYP2C19 activ 0.5, CYP2C9 act 0.3, sEH inhibitor 21 and CYP2C9 inhib 66*.
O=C(COc1ccc(S(=O)(=O)N2CCc3ccccc32)cc1Cl)NCc1ccccn1 was read as sEH act 5, CYP2C19 inhib 94*, CYP2C19 activ 0.1, CYP2C9 act 0.1, sEH inhibitor -4 and CYP2C9 inhib 94*.
CC1Cc2ccccc2N1CC(=O)NC(=O)NCc1ccco1 (configuration not stated) was read as sEH act 8, CYP2C19 inhib 83*, CYP2C19 activ 0.2, CYP2C9 act 0.4, sEH inhibitor -8 and CYP2C9 inhib 55*.
Screening Nc1nonc1C(=O)NCCNCc1ccccc1OCc1ccccc1F returned sEH act 1, CYP2C19 inhib 36, CYP2C19 activ 0.6, CYP2C9 act 0.8, sEH inhibitor -2 and CYP2C9 inhib 25.
`CCCCOc1ccc(-c2nnn(CC(=O)NCCc3c[nH]c4ccccc34)n2)cc1` gave sEH act -11, CYP2C19 inhib 10, CYP2C19 activ 0.9, CYP2C9 act 0.5, sEH inhibitor 12 and CYP2C9 inhib 49.
Screening COc1ccc(-c2n[nH]c(=S)n2C2CCCCC2)cc1 returned sEH act -18, CYP2C19 inhib 79*, CYP2C19 activ 0.2, CYP2C9 act 0.7, sEH inhibitor 17 and CYP2C9 inhib 31.
CCCN(CCC)CCNc1c(N2CCN(C(=O)OCC)CC2)c(=O)c1=O was read as sEH act 7, CYP2C19 inhib -12, CYP2C19 activ 1.1, CYP2C9 act 1.1, sEH inhibitor -6 and CYP2C9 inhib -13.
`O=C(NC1CC1)c1cccc(Nc2ccc(-c3ccc4c(c3)OCCO4)nn2)c1` gave sEH act 4, CYP2C19 inhib 44, CYP2C19 activ 0.6, CYP2C9 act 0.6, sEH inhibitor -4 and CYP2C9 inhib 37.
Screening CC(C)(C)C(=O)Nc1ccc(S(=O)(=O)c2ccc(NC(=O)C(C)(C)C)cc2)cc1 returned sEH act -7, CYP2C19 inhib -3, CYP2C19 activ 1, CYP2C9 act 1.1, sEH inhibitor 8 and CYP2C9 inhib -11.
For Cc1noc(C)c1COC(=O)c1ccc(S(=O)(=O)NCc2ccco2)cc1 the results were sEH act 2, CYP2C19 inhib 72*, CYP2C19 activ 0.3, CYP2C9 act 0, sEH inhibitor -3 and CYP2C9 inhib 100*.
For Cc1ccc(O)c(NC(=O)c2ccco2)c1 the results were sEH act 11, CYP2C19 inhib 36, CYP2C19 activ 0.6, CYP2C9 act 0.7, sEH inhibitor -13 and CYP2C9 inhib 35.
For COC(=O)c1ccc(NC(=O)COc2ccc(S(=O)(=O)N3CCCCC3)cc2)cc1 the results were sEH act 1, CYP2C19 inhib 37, CYP2C19 activ 0.6, CYP2C9 act 0.4, sEH inhibitor -2 and CYP2C9 inhib 64*.
For O/N=C(\COc1ccccc1O)c1ccccc1 the results were sEH act -12, CYP2C19 inhib 93*, CYP2C19 activ 0.1, CYP2C9 act 0.6, sEH inhibitor 11 and CYP2C9 inhib 37.
`CCc1ccc(C(C)NC(=O)C2(C)CC2(Br)Br)cc1` (configuration not stated) gave sEH act 6, CYP2C19 inhib 90*, CYP2C19 activ 0.1, CYP2C9 act 0.3, sEH inhibitor -2 and CYP2C9 inhib 71*.
For O=C(c1ccco1)N1CCN(C(=O)c2cc(-c3ccccn3)nc3ccccc23)CC1 the results were CYP2C19 inhib 1, CYP2C19 activ 1, CYP2C9 act 1 and CYP2C9 inhib 4.
Screening CC(/C=C/c1ccccc1)=N\NC(N)=S returned sEH act 16, CYP2C19 inhib 19, CYP2C19 activ 0.8, CYP2C9 act 0.9, sEH inhibitor -14 and CYP2C9 inhib 14.
CCOc1ccccc1C1C(C#N)=C(N)SC(N)=C1C#N was read as sEH act -14, CYP2C19 inhib 52*, CYP2C19 activ 0.5, CYP2C9 act 1.1, sEH inhibitor 15 and CYP2C9 inhib -7.
Screening O=C(Oc1ccc(Cl)cc1N1C(=O)CCC1=O)c1ccco1 returned sEH act -1, CYP2C19 inhib 11, CYP2C19 activ 0.9, CYP2C9 act 0.9, sEH inhibitor 1 and CYP2C9 inhib 6.
Screening Cc1ccc(N=Cc2sc(O)c3ccccc23)c(C)c1 returned sEH act -2, CYP2C19 inhib 41, CYP2C19 activ 0.6, CYP2C9 act 0.4, sEH inhibitor 4 and CYP2C9 inhib 63*.
`COC(=O)C1CN(S(=O)(=O)c2ccccc2)CCN1S(=O)(=O)c1ccccc1` (configuration not stated) gave sEH act -2, CYP2C19 inhib 98*, CYP2C19 activ 0, CYP2C9 act 0.3, sEH inhibitor 0 and CYP2C9 inhib 74*.
`COC(=O)C(C)Sc1nnc(Cc2cc(=O)[nH]c(=O)[nH]2)n1-c1ccc(OC)cc1` (configuration not stated) gave sEH act 4, CYP2C19 inhib 1, CYP2C19 activ 1, CYP2C9 act 0.9, sEH inhibitor -4 and CYP2C9 inhib 9.
